Article PMC4336329 (PLoS ONE, 2015)
Out of some 310,000 compounds screened, about 14,000 (4.5%) showed an effect of 50% or more. The effect is printed as a negative number. Only a selection was taken, and strong results are over-represented in it overall.

What follows are molecules tested against human ether-à-go-go-related gene (hERG) potassium channel (human, UniProt Q12809) (assay: primary screen, population patch clamp on CHO cells stably expressing hERG; higher = less effect of the substance).
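Further: peak tail current of the secondary pulse compared with the same well before compound.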

Sequence of human ether-à-go-go-related gene (hERG) potassium channel (Q12809 whole entry, looked up): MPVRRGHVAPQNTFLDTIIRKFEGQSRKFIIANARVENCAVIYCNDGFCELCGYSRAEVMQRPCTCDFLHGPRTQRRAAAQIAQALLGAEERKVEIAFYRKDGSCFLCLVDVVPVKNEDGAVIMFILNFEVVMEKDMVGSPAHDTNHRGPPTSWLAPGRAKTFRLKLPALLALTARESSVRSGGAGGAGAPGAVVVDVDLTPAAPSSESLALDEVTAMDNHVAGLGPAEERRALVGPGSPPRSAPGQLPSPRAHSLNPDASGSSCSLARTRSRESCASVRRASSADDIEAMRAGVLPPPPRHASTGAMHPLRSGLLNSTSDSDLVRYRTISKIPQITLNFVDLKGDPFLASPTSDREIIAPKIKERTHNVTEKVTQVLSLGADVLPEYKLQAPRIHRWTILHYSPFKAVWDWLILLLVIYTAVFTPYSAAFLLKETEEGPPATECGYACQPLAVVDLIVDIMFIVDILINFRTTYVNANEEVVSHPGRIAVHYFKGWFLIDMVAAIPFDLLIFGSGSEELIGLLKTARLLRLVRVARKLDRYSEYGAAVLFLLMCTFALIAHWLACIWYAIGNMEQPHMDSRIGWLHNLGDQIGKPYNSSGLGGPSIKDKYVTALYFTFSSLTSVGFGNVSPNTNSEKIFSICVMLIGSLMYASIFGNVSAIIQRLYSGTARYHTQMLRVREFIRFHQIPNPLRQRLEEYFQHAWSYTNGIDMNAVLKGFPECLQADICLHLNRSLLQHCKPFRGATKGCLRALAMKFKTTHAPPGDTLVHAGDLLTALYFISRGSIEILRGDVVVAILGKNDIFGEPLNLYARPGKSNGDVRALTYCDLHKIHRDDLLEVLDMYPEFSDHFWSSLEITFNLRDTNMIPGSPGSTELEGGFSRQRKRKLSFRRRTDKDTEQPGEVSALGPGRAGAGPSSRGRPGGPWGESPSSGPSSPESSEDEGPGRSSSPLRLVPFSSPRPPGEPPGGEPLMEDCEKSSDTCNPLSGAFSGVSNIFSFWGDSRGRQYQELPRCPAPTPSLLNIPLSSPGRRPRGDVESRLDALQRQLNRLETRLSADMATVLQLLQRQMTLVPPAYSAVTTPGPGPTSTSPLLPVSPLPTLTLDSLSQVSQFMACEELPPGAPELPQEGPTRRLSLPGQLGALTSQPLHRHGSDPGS

SMILES | hERG current change (%, negative = inhibition) at 10uM [%]
Cc1ccc2nc(N(CCCN(C)C)C(=O)c3ccc(Br)s3)sc2c1.Cl | -44.3
C[C@@H]1C(=O)O[C@H]2[C@H](O)[C@@]34[C@H]5C[C@@H](C(C)(C)C)[C@]36[C@@H](OC(=O)[C@@H]6O)O[C@@]4(C(=O)O5)[C@@]12O | 21.2
COc1ccc(/C(C)=N/NC(=O)CNC(=O)c2ccncc2)c(OC)c1 | 3.47
O=C(c1oc(=O)c2ccccc2c1-c1ccccc1)N1CCC(O)CC1 | -11.6
Cc1ccc(NC(=O)C(c2ccccc2)N2CCN(CC(=O)N3CCOCC3)CC2)cc1Cl (stereo not drawn) | -67.4
O=C(/C=C/c1cn(CC(O)CN2CCCCC2)c2ccccc12)c1cccs1 (stereo not drawn) | -54.4
CCn1c(SCc2ccc(F)cc2)nnc1C1CCN(S(=O)(=O)c2ccc(OC)cc2)CC1 | -64.3
COc1ccc(C2(O)CN(c3ccccc3)C3=[N+]2CCS3)cc1OC.[Br-] (stereo not drawn) | 1.7
CC1CN(c2ccc([N+](=O)[O-])cn2)CC(C)O1 (stereo not drawn) | -19.7
Cc1cccn2c(=O)c3cc(C(=O)NCc4ccco4)c(=N)n(CCOCCO)c3nc12 | -74.9
O=C(CCN1CCCCO1)N1CCCC(N2CCN(c3ccc(F)cc3)CC2)C1 (stereo not drawn) | -11.2
O=C(c1ccoc1)N1CCCC(N2CCN(c3cccc(Cl)c3)CC2)C1 (stereo not drawn) | -41.3
Cc1ccc(CNC(=O)CCC(=O)Nc2nnc(C3CCCCC3)s2)cc1 | 17.6
CN1CCc2c1nc1ccccc1c2NC(=O)CN1CCCC1 | -1.61
O=C(c1oc(=O)c2ccccc2c1-c1ccccc1)N1CCN(C2CCCCC2)CC1 | -61.6
O=C(c1ccc(=O)oc1)N1CCC(C(O)(c2ccccc2)c2ccccc2)CC1 | -29.2
Cc1ccc(CN2CCC(n3nccc3NC(=O)c3ccccc3C)CC2)o1 | -25.9
COCCCNC(=O)CCc1nnc2ccc(N3CCC(C)CC3)nn12 | 10.9
CCOc1ccc(NC(=O)c2cccc3c2C(=O)N(Cc2cccnc2)C3)cc1 | -22
COCCNC(=O)C(=O)N/N=C(\C)CC(=O)Nc1cccnc1 | 8.89
CC(C)N1CCc2c(sc(NC(=O)c3nc4ccccc4s3)c2C(N)=O)C1.Cl | -45.1

SMILES | hERG current change (%, negative = inhibition) at 10uM [%]
O=C(c1ccc([N+](=O)[O-])o1)N1CCN(c2nc3c(F)cc(F)cc3s2)CC1 | -54.7
CC(C)(C)c1ccc(CCC(CC(=O)O)CC(=O)O)cc1 | -11.9
COc1ccc(CNCc2ccc3c(c2)OCO3)cc1Br.O=C(O)C(=O)O | -23.1
CNc1cncc(C(=O)O)c1 | 7.43
COC(=O)c1ccc(/C=N/NC(=O)c2cccc(F)c2)cc1 | 6.65
C=CCn1c(Cc2ccccc2)n[nH]c1=S | 11.7
Cc1cc(C)c(C#N)c(Nc2ccc3c(c2)OCCO3)n1 | 5.17
O=C(CN1CC[n+]2c(-c3cccs3)csc21)c1ccc(Br)cc1.[Br-] | -45.9
O=C(CNC(=O)c1ccco1)OCc1ccc(C(=O)Oc2ccccc2)cc1 | -73.6
Cc1cccc(OCC(O)Cn2c(NCc3cccnc3)nc3c2c(=O)[nH]c(=O)n3C)c1 (stereo not drawn) | -9.46
COc1ccc(Nc2nc(N3CCN(C)CC3)nc3ccccc23)c(OC)c1 | -75.4
O=C(c1ccco1)N(Cc1cccc(Cl)c1)C1CCS(=O)(=O)C1 (stereo not drawn) | -59
COc1ccc(NCc2nnc(SCC(=O)Nc3ccccc3)n2C)cc1 | -12.5
CCCNC(=O)C(Cc1ccc(I)cc1)NC(=O)c1ccc(C#N)cc1 (stereo not drawn) | 8.48
CCN1C(=O)C(=Cc2ccc(C)s2)C(=O)N(CC)C1=S | 5.09
NC(=O)c1cccnc1OCC(F)(F)F | 2.21
Cc1ccc(C)c(NC(=S)N2CCN(Cc3ccccc3)CC2)c1 | 11.2
COc1ccc(Cc2noc(CN3CCNC(=O)CC3)n2)cc1OC | 6.36
N#Cc1c2c(nc(N)c1-c1ccccc1)CCCCC2 | 7.02
CC1CC(C)CN(c2oc(-c3ccco3)nc2C#N)C1 (stereo not drawn) | 0.193
CCSc1nnc(-c2cccc(S(=O)(=O)N(CC)CC)c2)n1Cc1ccccc1 | -62.6
